Assay results published in PubChem BioAssay (Tox21).
Values joined by “and” are separate entries in the source; they are usually repeats but may differ in a detail not shown here. Equal entries are not always repeated. Results filed as inconclusive are left out. Entries that show only a call come without a potency. The source holds several records for some structures; these can differ, active in one and inactive in another. Active and inactive are the calls of the source. Calls follow the shape of the dose curve; as a rule, active = well fitted inhibition curve with a large enough effect in the repeat runs; inconclusive = weak or mixed curves; inactive = no such curve, though single readings can be large or run the other way.

Each compound was assayed against Cytochrome P450 1A2 (Homo sapiens) (UniProt P05177) (assay: Cytochrome P450 Family 1 Subfamily A Member 2 (CYP1A2) small molecule antagonists: luciferase reporter qHTS assay (AID 1671199; also: nearly all actives have a fitted effect of over 50% in size)). Conditions: P450-Glo CYP1A2 enzyme, luciferin luminescence, 1 h; series mostly up to 115 µM.
Sequence of Cytochrome P450 1A2 (Homo sapiens) (P05177 whole entry, looked up): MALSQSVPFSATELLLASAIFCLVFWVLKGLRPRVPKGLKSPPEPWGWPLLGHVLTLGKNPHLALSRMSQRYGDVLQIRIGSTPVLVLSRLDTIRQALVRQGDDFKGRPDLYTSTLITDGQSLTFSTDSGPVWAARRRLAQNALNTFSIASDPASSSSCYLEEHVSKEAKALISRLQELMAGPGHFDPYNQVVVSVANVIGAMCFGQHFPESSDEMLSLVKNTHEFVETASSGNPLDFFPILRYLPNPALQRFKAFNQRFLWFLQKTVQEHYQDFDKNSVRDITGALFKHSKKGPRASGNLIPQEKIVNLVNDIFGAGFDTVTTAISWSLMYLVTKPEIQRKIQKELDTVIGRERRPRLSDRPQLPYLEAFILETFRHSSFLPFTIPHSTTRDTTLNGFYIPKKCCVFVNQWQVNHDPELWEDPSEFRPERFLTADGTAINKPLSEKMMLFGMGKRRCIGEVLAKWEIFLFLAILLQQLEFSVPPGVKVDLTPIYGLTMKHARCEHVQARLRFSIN
Description: National Center for Advancing Translational Sciences [NCATS]
U.S. Environmental Protection Agency [EPA]
National Institutes of Environmental Health Sciences [NIEHS]
National Toxicology Program [NTP]
U.S. Food and Drug Administration [FDA]
Cytochrome P450 (CYP) enzymes are membrane-bound hemeproteins that play a key role in metabolism of drugs and xenobiotics. Evaluation of the effect of chemicals on CYP isozymes is useful to minimize the adverse drug reactions and toxicities in drug development process. Tox21 chemicals were tested for their effect on CYP enzyme activities by using P450-Glo (TM) screening systems (Promega Corporation, Madison, WI). These systems provide a luminescent method containing proluciferin substrates and are converted to luciferin products by CYP isozymes. The luciferin products formed are detected with a luciferin detection reagent, and the amount of light produced is proportional to CYP activity. P450-Glo (TM) CYP1A2 screening system (Catalog. No. V9770) was used to detect the compounds that interfere in CYP1A2 activity. The positive control compound used for CYP1A2 assay is furafylline (Sigma-Aldrich, St. Louis, MO).
Tox21 Assay Protocol Summary:
Two ul of enzyme-substrate mix was dispensed into medium binding white/solid 1536-well plates (Greiner Bio-One North America Inc., Monroe, NC) using a BioRaptr Flying Reagent Dispenser (FRD, Beckman Coulter, Brea, CA). Compounds dissolved in DMSO and positive control (furafyllline) were transferred to the assay plates at 23 nl using a Pintool station (Wako, San Diego, CA). The assay plates were incubated at room temperature for 10 min. Then 2 ul of NADPH regeneration solution was added to each well of the assay plates using an FRD and incubated at room temperature for 1 h. The reaction was stopped by adding 4 ul of detection reagent using an FRD and after 20 min incubation at room temperature the luminescence signal was measured using a ViewLux plate reader (Perkin Elmer, Shelton, CT). Data were expressed as relative luminescence units.
Potency is read from the fitted curve at half-maximal effect.

SMILES | Potency
COC(=O)Nc1cccc(OC(=O)Nc2cccc(C)c2)c1 | 7.1 µM (active) and 17.8 µM (active)
CN(C)NC(=O)CCC(=O)O | inactive
COS(=O)(=O)OC | inactive
O=[N+]([O-])c1ccc(Cl)c(Cl)c1 | inactive and 22.4 µM (active)
C=CC#N | inactive
Cc1ccc(N)cc1 | 28.4 µM (active) and 30.6 µM (active) and 25.2 µM (active)
Cc1cccc(C)c1N | inactive
CCNc1nc(Cl)nc(NC(C)C)n1 | 24.9 µM (active) and 22.4 µM (active)
Cc1cc(Cl)ccc1OC(C)C(=O)O (stereo not given) | inactive
CCOP(=S)(OCC)Oc1ccc([N+](=O)[O-])cc1 | 1.02 µM (active) and 976 nM (active)
ClCCOCCCl | inactive
CCCOC(=O)c1ccccc1C(=O)OCCC | 2.03 µM (active) and 3.17 µM (active)
CC(=O)/C=C/c1ccccc1 | 31.7 µM (active) and 39.9 µM (active)
CNC(=O)O/N=C/C(C)(C)S(C)(=O)=O | inactive
CNC(=O)O/N=C(\SC)C(=O)N(C)C | inactive
Cc1ccccc1N | inactive and 36.3 µM (active) and 31.7 µM (active)
O=C/C=C/c1ccccc1 | inactive and 39.9 µM (active)
C=CCN=C=S | inactive
N#CN=C(N)N | inactive
CNC(=O)O/N=C/C(C)(C)SC | inactive

SMILES | Potency
ClC(Cl)c1ccccc1 | inactive
O=C(O)C(Br)Br | inactive
Cc1ccc(N=C=O)cc1N=C=O | 36.5 µM (active) and 35.5 µM (active)
Nc1cc(Cl)cc(Cl)c1 | 21.6 µM (active) and 28.3 µM (active)
N#Cc1ccccn1 | inactive
CCOP(=S)(OCC)Oc1cc(C)nc(C(C)C)n1 | 6.33 µM (active) and 4.07 µM (active)
O=S(=O)(O)OOS(=O)(=O)O | 31.6 µM (active) and inactive
OCc1ccco1 | inactive
CCSC(=O)N1CCCCCC1 | inactive
O=C(O)COc1ccccc1 | inactive
COP(=S)(OC)SCN1C(=O)c2ccccc2C1=O | 10.1 µM (active) and 10 µM (active) and 6.92 µM (active)
CN(C)C(=O)C(c1ccccc1)c1ccccc1 | inactive
Oc1c(Br)cc(Br)cc1Br | 35.7 µM (active) and 63.3 µM (active) and inactive
C=CC(=O)OCCCCCC(C)C | inactive
CNC(=O)Oc1cccc2ccccc12 | 3.14 µM (active) and 8.94 µM (active)
CC(=O)C1CCOC1=O (stereo not given) | inactive
COP(=S)(OC)Oc1ccc(SC)c(C)c1 | 1.98 µM (active) and 2.24 µM (active) and 1.62 µM (active)
CCCCCCCCCCCCCCCCCC(=O)O | 2.5 µM (active) and inactive
C=C(C)C(=O)OCC(CC)CCCC (stereo not given) | inactive
O=C(O)Cc1ccccc1 | 63.4 µM (active) and inactive
